Experimental data from PubChem BioAssay (NCI).
About 83,000 compounds went through this panel and 20% of them were active in at least one assay; those are over-represented in the sample as a whole.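 Note: values are percent growth. 100 is the growth of untreated cells, values between 100 and 0 indicate rising inhibition; between -100 and 0 indicates cell death.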 Values without a mark were called inactive. The source made the active and inactive calls. Rule for the calls: active = growth percent below 10; inactive = the rest.

Experiments:
Assay in all cases: NCI-60 one-dose screen, 48 h (100 = growth as untreated, 0 = no growth, -100 = all killed)
Details in all cases: 10 µM unless noted
SR leukemia = test system: SR leukemia
RPMI-8226 leukemia = test system: RPMI-8226 leukemia
OVCAR-8 ovarian = test system: OVCAR-8 ovarian
OVCAR-5 ovarian = test system: OVCAR-5 ovarian
OVCAR-4 ovarian = test system: OVCAR-4 ovarian
SK-OV-3 ovarian = test system: SK-OV-3 ovarian
IGROV1 ovarian = test system: IGROV1 ovarian
OVCAR-3 ovarian = test system: OVCAR-3 ovarian
HS 578T breast = test system: HS 578T breast
NCI/ADR-RES ovarian = test system: NCI/ADR-RES ovarian
T-47D breast = test system: T-47D breast
BT-549 breast = test system: BT-549 breast
SW-620 colon = test system: SW-620 colon
MCF7 breast = test system: MCF7 breast
HCT-116 colon = test system: HCT-116 colon
HCC-2998 colon = test system: HCC-2998 colon
KM12 colon = test system: KM12 colon
MDA-MB-435 melanoma = test system: MDA-MB-435 melanoma

CCn1c(Cc2ccccc2Nc2c(Cl)cccc2Cl)nnc1SCC(=O)Nc1cccc(OC)c1
growth (SR leukemia): 87.1% | growth (RPMI-8226 leukemia): 63.2% | growth (OVCAR-8 ovarian): 89.8% | growth (OVCAR-5 ovarian): 82.9% | growth (OVCAR-4 ovarian): 78.7% | growth (SK-OV-3 ovarian): 85.4% | growth (IGROV1 ovarian): 67% | growth (OVCAR-3 ovarian): 96% | growth (HS 578T breast): 72% | growth (NCI/ADR-RES ovarian): 86.1% | growth (T-47D breast): 58.9% | growth (BT-549 breast): 98.8% | growth (SW-620 colon): 85.3% | growth (MCF7 breast): 84% | growth (HCT-116 colon): 66.5% | growth (HCC-2998 colon): 100% | growth (KM12 colon): 88%

COc1cnc2c(c1)C(=O)c1c-2n(CCCNC(C)C)c(=O)c2cc(Cl)ccc12
growth (SR leukemia): -52.1% (active) | growth (RPMI-8226 leukemia): -59% (active) | growth (OVCAR-8 ovarian): -41.6% (active) | growth (OVCAR-5 ovarian): -56.1% (active) | growth (OVCAR-4 ovarian): -77% (active) | growth (SK-OV-3 ovarian): -5.05% (active) | growth (IGROV1 ovarian): -57% (active) | growth (OVCAR-3 ovarian): -78.3% (active) | growth (HS 578T breast): 58.1% | growth (NCI/ADR-RES ovarian): -9.91% (active) | growth (T-47D breast): -84.3% (active) | growth (BT-549 breast): 30.9% | growth (SW-620 colon): -81.7% (active) | growth (MCF7 breast): -58.6% (active) | growth (HCT-116 colon): -92.4% (active) | growth (HCC-2998 colon): -52.1% (active) | growth (KM12 colon): -71.7% (active)

COc1cccc(-c2cc(-c3cccs3)c(C#N)c(=O)[nH]2)c1
growth (SR leukemia): 105% | growth (RPMI-8226 leukemia): 98.3% | growth (OVCAR-8 ovarian): 100% | growth (OVCAR-5 ovarian): 113% | growth (OVCAR-4 ovarian): 104% | growth (SK-OV-3 ovarian): 113% | growth (IGROV1 ovarian): 108% | growth (OVCAR-3 ovarian): 109% | growth (HS 578T breast): 96.4% | growth (NCI/ADR-RES ovarian): 116% | growth (T-47D breast): 93.3% | growth (BT-549 breast): 113% | growth (SW-620 colon): 105% | growth (MCF7 breast): 94.2% | growth (HCT-116 colon): 101% | growth (HCC-2998 colon): 125% | growth (KM12 colon): 101%

CCCCCCCCCCCCCCCC1=NCCN1
growth (SR leukemia): -44.9% (active) | growth (RPMI-8226 leukemia): 40.8% | growth (OVCAR-8 ovarian): 84.5% | growth (OVCAR-5 ovarian): 69% | growth (OVCAR-4 ovarian): 78% | growth (SK-OV-3 ovarian): 99.2% | growth (IGROV1 ovarian): 42.3% | growth (OVCAR-3 ovarian): 77% | growth (HS 578T breast): 84.4% | growth (NCI/ADR-RES ovarian): 75.4% | growth (T-47D breast): -15.4% (active) | growth (BT-549 breast): 98% | growth (MDA-MB-435 melanoma): 0.615% (active) | growth (MCF7 breast): 32% | growth (HCT-116 colon): 34.6% | growth (HCC-2998 colon): 73.8% | growth (KM12 colon): 64.1%

CC(=O)Nc1ccc(/C=N/N2CCCCCC2)cc1
growth (SR leukemia): 96.2% | growth (RPMI-8226 leukemia): 116% | growth (OVCAR-8 ovarian): 101% | growth (OVCAR-5 ovarian): 96.7% | growth (OVCAR-4 ovarian): 99.1% | growth (SK-OV-3 ovarian): 99.9% | growth (IGROV1 ovarian): 111% | growth (OVCAR-3 ovarian): 99.4% | growth (HS 578T breast): 96.3% | growth (NCI/ADR-RES ovarian): 103% | growth (T-47D breast): 100% | growth (BT-549 breast): 91.5% | growth (MDA-MB-435 melanoma): 95.6% | growth (MCF7 breast): 92.2% | growth (HCT-116 colon): 99.5% | growth (HCC-2998 colon): 109% | growth (KM12 colon): 97.8%

CC(C)CC1NC(=O)C(CC(C)C)N(CO)C1=O (stereo not drawn)
growth (SR leukemia): 96.4% | growth (RPMI-8226 leukemia): 81.1% | growth (OVCAR-8 ovarian): 107% | growth (OVCAR-5 ovarian): 106% | growth (OVCAR-4 ovarian): 113% | growth (SK-OV-3 ovarian): 102% | growth (IGROV1 ovarian): 106% | growth (OVCAR-3 ovarian): 123% | growth (HS 578T breast): 106% | growth (NCI/ADR-RES ovarian): 117% | growth (T-47D breast): 96.5% | growth (BT-549 breast): 101% | growth (MDA-MB-435 melanoma): 111% | growth (MCF7 breast): 92.7% | growth (HCC-2998 colon): 102% | growth (KM12 colon): 110%

Oc1ccccc1-c1nnc(COc2ccc(Cl)cc2Cl)o1
growth (SR leukemia): 36% | growth (RPMI-8226 leukemia): 39.4% | growth (OVCAR-8 ovarian): 36.8% | growth (OVCAR-5 ovarian): 89.1% | growth (OVCAR-4 ovarian): 49.3% | growth (SK-OV-3 ovarian): 60.7% | growth (IGROV1 ovarian): 50.7% | growth (OVCAR-3 ovarian): 20.2% | growth (HS 578T breast): 78.2% | growth (NCI/ADR-RES ovarian): 30.6% | growth (T-47D breast): 42.6% | growth (MDA-MB-435 melanoma): 63.9% | growth (SW-620 colon): 51.2% | growth (HCT-116 colon): 18.2% | growth (HCC-2998 colon): 76.8% | growth (KM12 colon): 41.5%

COc1ccc(-c2conc2-n2nc(-c3ccccc3)nc2-c2ccccc2)cc1
growth (SR leukemia): 76.2% | growth (RPMI-8226 leukemia): 106% | growth (OVCAR-8 ovarian): 110% | growth (OVCAR-5 ovarian): 104% | growth (OVCAR-4 ovarian): 104% | growth (SK-OV-3 ovarian): 107% | growth (IGROV1 ovarian): 101% | growth (OVCAR-3 ovarian): 131% | growth (HS 578T breast): 111% | growth (NCI/ADR-RES ovarian): 99.1% | growth (BT-549 breast): 104% | growth (MDA-MB-435 melanoma): 105% | growth (SW-620 colon): 104% | growth (MCF7 breast): 89.1% | growth (HCT-116 colon): 97.2% | growth (KM12 colon): 110%
